G9a inh = G9a (human) methyltransferase inhibition; Q96KQ7; G9a H3K9 monomethylation, AlphaScreen, 2 h; Potency, µM (highest dose often 102 µM), for inactives: top-dose activity, negative = inhibition, most hits filed as inhibitors; 350,000 compounds, 8.8% hits; AID 504332; also: % is scaled to controls: 0 for no effect and ±100 for the full control effect; nearly all actives have a fitted effect of over 75% in size
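Chemiluminescent proximity detection of H3K9 monomethylation, read after 10 min bead incubation in the dark. Reaction: 20 nM G9a, 500 nM biotin-H3K9 peptide, 20 uM SAM cofactor, 2 h, room temperature, following 15 min enzyme-compound preincubation.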
Sfp inh = inhibitors of Bacillus subtilis Sfp phosphopantetheinyl transferase; Potency, µM, without a hit: largest response in the series, negative = inhibition, hits mostly inhibitors; Q9F4F7; Biochemical Sfp PPTase activity, qHTS; 310,000 compounds, 3.5% hits;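 also: the enzyme is Sfp with the accession as filed and its product quenches rhodamine fluorescence; 0% = enzyme reaction without inhibitor and -100% = no enzyme wells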
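Fluorescence-quenching assay with 15 nM Sfp, 5 uM rhodamine-CoA and 12.5 uM BHQ-2-labelled ybbR peptide in pH 7.6 Hepes/MgCl2 buffer. Enzyme was pre-incubated with compound for 15 min at room temperature. Rate was taken from the 30-min fluorescence change (525/598 nm).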
HP1b chromo inh = blocks HP1-beta chromodomain binding to methylated histone tails; Potency, µM (top dose mostly 114 µM), inactives show at the highest dose activity change, negative = inhibition, actives largely listed as inhibitors; AID 540317; AlphaScreen HP1-beta / biotin-H3K9me3 peptide binding; 390,000 compounds, 0.56% hits; P83916; also: nearly all actives have a fitted effect of over 70% in size
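Compound inhibition of the preformed complex between 50 nM HP1-beta and 50 nM biotinylated H3K9me3 peptide was read by AlphaScreen. Buffer was PBS pH 7.4 with 0.01% Tween-20. Incubations ran 30 min at room temperature, with 10 ug/mL donor/acceptor beads.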
L3MBTL1 inh = blocks human L3MBTL1; Q9Y468; AlphaScreen L3MBTL1–H3K9me1 peptide binding; Potency, µM (titrated, usually from 57.1 µM), without a hit: at the top dose activity, negative = inhibition, actives largely listed as inhibitors; 230,000 compounds, 0.66% hits; AID 485360; also: % is scaled to controls: 0 for no effect and ±100 for the full control effect; nearly all actives have a fitted effect of over 60% in size
Target sequence (Q9Y468 whole entry, looked up): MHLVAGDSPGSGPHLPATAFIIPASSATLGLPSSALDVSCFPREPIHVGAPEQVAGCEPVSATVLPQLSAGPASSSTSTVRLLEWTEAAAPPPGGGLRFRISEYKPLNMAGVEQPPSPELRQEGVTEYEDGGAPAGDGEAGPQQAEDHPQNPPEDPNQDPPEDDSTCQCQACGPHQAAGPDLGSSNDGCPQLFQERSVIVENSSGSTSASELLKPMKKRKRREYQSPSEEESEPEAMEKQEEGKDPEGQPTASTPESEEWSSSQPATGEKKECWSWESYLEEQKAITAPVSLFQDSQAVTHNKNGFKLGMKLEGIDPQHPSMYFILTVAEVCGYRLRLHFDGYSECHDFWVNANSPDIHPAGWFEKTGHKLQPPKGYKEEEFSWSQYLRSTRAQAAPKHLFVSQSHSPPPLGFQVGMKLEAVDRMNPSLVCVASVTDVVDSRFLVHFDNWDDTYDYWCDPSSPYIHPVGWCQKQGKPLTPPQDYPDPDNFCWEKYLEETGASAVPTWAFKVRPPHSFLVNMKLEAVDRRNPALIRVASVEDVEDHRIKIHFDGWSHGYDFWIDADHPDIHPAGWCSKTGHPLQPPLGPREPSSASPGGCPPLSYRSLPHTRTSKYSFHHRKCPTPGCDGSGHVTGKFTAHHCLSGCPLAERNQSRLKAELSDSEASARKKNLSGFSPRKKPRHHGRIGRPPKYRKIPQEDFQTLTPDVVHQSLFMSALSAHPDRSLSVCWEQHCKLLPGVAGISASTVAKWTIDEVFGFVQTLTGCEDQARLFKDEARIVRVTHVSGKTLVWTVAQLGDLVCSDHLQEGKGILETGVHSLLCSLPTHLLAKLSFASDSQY
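Displacement of a biotinylated histone H3(1-15) peptide monomethylated at Lys9 (75 nM) from L3MBTL1 (50 nM) was measured by AlphaScreen after a 30 min room-temperature compound incubation; cefsulodin titration served as intraplate control.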
BAZ2B inh = inhibitors of human BAZ2B bromodomain; Potency, µM (titrated, usually from 114 µM), for inactives: at the top dose activity change, negative = inhibition, actives largely listed as inhibitors; AlphaScreen BAZ2B-H3K14Ac peptide displacement; 360,000 compounds, 4.4% hits; Q9UIF8; also: % is scaled to controls: 0 for no effect and ±100 for the full control effect; nearly all actives have a fitted effect of over 60% in size
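AlphaScreen luminescence quantifies BAZ2B engagement of H3K14Ac peptide; the protein and biotinylated peptide are both at 50 nM final, buffer PBS pH 7.4 with 0.01% Tween-20, all steps at room temperature.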
JMJD2A Tudor = JMJD2A Tudor domain (human) inhibition. O75164. AlphaScreen JMJD2A-Tudor / H3K4me3 peptide binding. Potency, µM (series often up to 114 µM), inactives show at the highest dose activity change, negative = inhibition, hits mostly inhibitors. 390,000 compounds, 4.4% hits. AID 504339; also: % is scaled to controls: 0 for no effect and ±100 for the full control effect; nearly all actives have a fitted effect of over 50% in size
* hit, by the source's call; ? = inconclusive; nt = no result shown; [ ] = another dose, or the depositor's remark. Only some compounds are listed: those with a hit (about 12% of all), similar ones and a draw of the others. Calls follow the shape of the dose curve; as a rule, active = well fitted curve in the direction sought with a large enough effect; inconclusive = small, poorly fitted or top-dose-only effect, or another doubt; inactive = no such curve, though single readings can be large; an effect the other way counts as inactive or inconclusive. Potency is read from the fitted curve at half-maximal effect.

SMILES | G9a inh | Sfp inh | HP1b chromo inh | L3MBTL1 inh | BAZ2B inh | JMJD2A Tudor
Cc1ccc(S(=O)(=O)NNC(=O)c2cccs2)c(C)c1 | -3%[59 µM] | 13% | 16% | 5% | 9% | -3%
Cc1c(O)ccc2cc(S(=O)(=O)c3ccccc3)c(=O)oc12 | 29% | -18% | 41% | nt | 9% | 20%
CCOc1ccc(-c2c(C#N)c(N)nc3sc(C(=O)c4ccccc4)c(N)c23)cc1 | 4%[59 µM] | -19% | 112% | nt | 0% | 15%
Cc1cc(NC(=O)c2ccc(Cl)cc2Cl)no1 | 9%[59 µM] | 8% | 24% | 4% | -8% | 0%
Brc1ccc(C2Nc3cccc4cccc(c34)N2)s1 | 25µM* | -18% | ? | -1% | ? | -32%
COc1ccccc1N1CCN(C2CCCN(C(=O)CN3CCCCC3=O)C2)CC1 (stereo unspecified) | nt | 5% | 20% | nt | 19% | -4%
COc1cc(/C=C2\SC(=Nc3ccccc3)NC2=O)cc(Cl)c1O | 45µM* | -10% | -14% | nt | -32% | ?
CCOC(=O)c1c(CN2CCN(c3ccccc3)CC2)oc2cc(Br)c(O)cc12 | 50µM* | 7% | -6% | nt | ? | 50µM*
O=C1CC(c2ccco2)CC(O)=C1C=Nc1cc(Cl)cc(Cl)c1 (stereo unspecified) | 10µM* | 40µM* | -19% | nt | ? | ?
Cc1ccccc1C#N | -3%[0.501 µM] | nt | 14% | 5% | 5% | -17%
O=C(O)c1ccccc1S(=O)(=O)Cc1ccccc1 | -14%[12.7 µM] | 18% | 12% | -1% | 9% | -20%
Cc1ccc(C(=O)OCC(=O)Nc2sc3c(c2C#N)CCCCC3)cc1NC(=O)c1ccco1 | -11%[59 µM] | 12% | 20% | -5% | -2% | -21%
CCN(CC)C(=O)c1sc2c(c1C)c(=O)n(-c1ccccc1)c(=O)n2CC(=O)N(CC)c1cccc(C)c1 | 0%[59 µM] | nt | -5% | nt | -13% | -15%
COc1ccc(C(=O)O)nc1C | -11% | 45µM* | 0% | 52% | 15% | 5.6µM*
CN(CCCNC(=O)c1cc2c(Cl)nc3ccccc3c2s1)Cc1ccccc1 | ? | 79µM* | 8% | nt | ? | ?
O=[N+]([O-])c1cc(C=Nc2ccc3ccccc3c2)ccc1Br | 10µM* | -7% | 50µM* | -20% | 28µM* | 50µM*
Cc1ccccc1CC(=O)NC1CCCc2ccccc21 (stereo unspecified) | nt | -1% | 19% | 15% | ? | -1%
Nc1c(/C=C2/C=CC(=O)C(O)=C2)c(=O)nc2sc(CC(=O)N3CCOCC3)nn12 | nt | nt | ? | nt | nt | 20µM*
Cn1c(=O)c(=O)n(C)c2cc(N3CCOCC3)c(NS(=O)(=O)c3ccc(Cl)cc3)cc21 | -45%[59 µM] | nt | 12% | nt | -22% | -15%
CC(C#N)Sc1ccc(S(=O)(=O)N2CCCC2)cn1 (stereo unspecified) | 12%[12.7 µM] | nt | 23% | 4% | -2% | -10%
O=C(O)c1ccc(N/N=C/C=C/c2ccccc2)cc1 | 71µM* | 4% | 7% | nt | ? | -31%
N#CC1=C(N)Oc2c(oc(CO)cc2=O)C1c1cccs1 (stereo unspecified) | 45µM* | 1% | 16% | 9% | -1% | 28µM*
CC1=NOC(=O)/C1=C\c1ccc(-c2cccc(Cl)c2)o1 | 25µM* | 20µM* | 0% | -7% | ? | ?
COCCNC(=O)C1(CC(C)C)C=CCN1C(=O)c1ccccc1 (stereo unspecified) | nt | 10% | nt | nt | nt | nt
COc1ccc(O)c(-c2c(-c3ccc(Cl)cc3)n[nH]c2C)c1 | 25µM* | -21% | -32% | -21% | ? | ?
SMILES | G9a inh | Sfp inh | HP1b chromo inh | L3MBTL1 inh | BAZ2B inh | JMJD2A Tudor
O=S(=O)(NCCc1csc2nc(-c3ccccc3)nn12)c1ccc(Oc2ccccc2)cc1 | 9%[59 µM] | nt | 2% | nt | -14% | -21%
Cc1ccc([C@@H]2C[C@H]3CN(Cc4cccc(Cl)c4)C(=O)[C@]34CCCN24)o1 | ? | -13% | 17%[57 µM] | -4% | ? | -8%
Cc1ccsc1/C=N/NC(=O)c1nnn(-c2nonc2N)c1CSc1ccccc1 | 50% | 15% | 65% | nt | -8%[57.1 µM] | -29%
COc1ccc(NC(=O)CSc2nc3ccccc3c(=O)n2CCNC(C)=O)c(OC)c1 | -11%[59 µM] | 25µM* | 20% | 2% | 4% | -12%
O=C(NC1CCCCC1)Oc1cc2oc(=O)sc2cc1Br | 40µM* | 16µM* | 1% | nt | -19% | -27%
O=c1cc(CO)oc(CN2CCN(c3ccccc3F)CC2)c1O | ? | 3% | 20% | 8% | -31% | ?
CC(C)(C)c1ccc(-c2n[nH]c(=S)n2C2CCCC2)cc1 | 7.9µM* | 5% | 16% | nt | 2% | ?
CCc1cc2c(=O)c(-c3nc4ccccc4n3C)coc2c(CN2CCCCC2C)c1O (stereo unspecified) | 46% | 8% | 21% | nt | 45µM* | -32%
Cc1ccc(NC(=O)C(c2ccccc2)N2CCN(CC(=O)N3CCOCC3)CC2)cc1Cl (stereo unspecified) | ? | nt | 28% | -1% | -10% | -8%
Cc1ccc(NC(=O)CCC(=O)NNS(=O)(=O)c2ccccc2)c(C)c1 | 50µM* | 12% | -6% | 3% | -4%[57.1 µM] | -22%[11.4 µM]
O=C(CCNC(=O)c1ccccc1)NCCc1ccc(Cl)cc1 | 40% | 12% | 0% | nt | 3% | -23%
N[C@@H](Cc1cc(I)c(Oc2ccc(O)cc2)c(I)c1)C(=O)O | 25%[59 µM] | 15% | nt | nt | nt | nt
COc1cccc(NC(=S)NC(=O)c2cncc(Br)c2)c1 | nt | nt | 9% | nt | nt | -18%
COC(=O)c1ccc(NC(=S)Nc2ccccn2)cc1 | ? | 11% | 12% | 1% | -5% | ?
O=C(c1nc2n(n1)C(c1ccc(Cl)cc1)C=C(c1ccccc1)N2)N1CCOCC1 (stereo unspecified) | 3.5µM* | -23% | 14% | 1% | -33% | -24%
CCc1ccccc1N(C)C(=O)c1sc2nc3n(c(=O)c2c1C)CCCCC3 | ? | nt | 40% | nt | -26% | -13%
NC(=O)C1C2C=CC(C2)C1c1ccccc1 (stereo unspecified) | nt | nt | 19%[57 µM] | nt | nt | 3%
O=S1(=O)C[C@@H]2N=C(N/N=C/c3ccccc3)S[C@@H]2C1 | ? | 4% | 3% | nt | -4% | -12%
CCOc1ccc(NC(=O)C2CCN(S(=O)(=O)c3ccc4c(c3)oc(=O)n4C)CC2)cc1 | 0%[59 µM] | nt | 40% | nt | -20% | -17%
CCOC(=O)c1cc(-c2ccco2)nn1-c1ccc(C)cc1 | 40µM* | ? | -23% | -25% | ? | -30%
Cc1ccc(SCCN2CCN(C)CC2)cc1 | 50µM* | -18% | 15% | -2% | -25% | -13%
